AmpC inh detg = AmpC beta-lactamase inhibition with detergent present | AmpC hydrolysis of nitrocefin, absorbance 480 nm, 0.01% Triton | Potency, µM (series often up to 114 µM), for inactives: top-dose activity change, negative = inhibition, actives largely listed as inhibitors | hit rate 0.041% among 370,000;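 note: potency is the fitted concentration of half-maximal effect; 0% = no-compound wells and -100% = no-enzyme wells; nearly all actives have a fitted effect of over 25% in size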
Target sequence (P00811 whole entry, looked up): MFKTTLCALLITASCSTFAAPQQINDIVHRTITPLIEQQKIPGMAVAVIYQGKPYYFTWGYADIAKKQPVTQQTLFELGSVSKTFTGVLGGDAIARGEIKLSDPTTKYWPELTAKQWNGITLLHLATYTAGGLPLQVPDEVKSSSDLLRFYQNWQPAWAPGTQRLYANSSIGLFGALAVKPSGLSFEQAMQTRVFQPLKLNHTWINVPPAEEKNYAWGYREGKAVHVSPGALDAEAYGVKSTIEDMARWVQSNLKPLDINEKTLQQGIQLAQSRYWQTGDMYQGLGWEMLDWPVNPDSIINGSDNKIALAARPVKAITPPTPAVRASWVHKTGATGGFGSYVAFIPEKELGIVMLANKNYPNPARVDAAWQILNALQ
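20 mM phosphate pH 7.0 + 0.01% (detergent screen) or 0.0001% Triton X-100; 5.3 nM AmpC reagent; cpd preinc 15 min RT; nitrocefin (800 uM stock) to start; A480 q20 s × 4 min; Activity was normalised to no-enzyme and no-compound control wells.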
NS1 inh = blocks influenza NS1 protein function; hit rate 0.4% among 270,000; Potency, µM (top dose mostly 46.1 µM), for the others: at the top dose activity, positive = more growth; AID 2326; calls by dose curve; note: potency is the fitted concentration of half-maximal effect; actives are rising curves; nearly all actives have a fitted effect of over 50% in size
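Growth recovery, yeast-based: influenza A NS1 expressed in S. cerevisiae causes slow growth, and suppressors are detected by OD600. The parent strain without NS1 is used as positive control.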
AmpC no deterg = blocks E. coli AmpC beta-lactamase in detergent-free assay; P00811; AmpC nitrocefin hydrolysis, absorbance 480 nm, 0.0001% Triton; Potency, µM (series often up to 57.1 µM), for inactives: at the top dose activity change, negative = inhibition, most hits filed as inhibitors; hit rate 0.52% among 330,000; AID 485341;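 note: potency is the fitted concentration of half-maximal effect; plate controls were no compound for no effect and no enzyme for full effect; nearly all actives have a fitted effect of over 20% in size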
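AmpC (5.3 nM in the dispensed reagent) in 20 mM phosphate pH 7.0 with 0.01% (detergent screen) or 0.0001% Triton X-100 was preincubated with compounds for 15 min at room temperature. Nitrocefin was then added from an 800 uM solution, and hydrolysis was followed at 480 nm.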
Cycloheximide cs = counter-screen for Shiga toxin inhibitors: cycloheximide protein synthesis inhibition. hit rate 12% among 300,000. max response, %. cell reporter, cycloheximide protein synthesis inhibition counterscreen; in the data active = max response mostly above about 13%, no sharp cut-off; inactive = mostly below about 14%; note: read at 38.3 µM for the half of the compounds with a filed dose; 0% is about no effect
Shiga toxin inh = inhibitors of Shiga toxin in Vero cells; hit rate 9.2% among 290,000; Vero cells, Shiga toxin protein synthesis inhibition reporter; inhibition, % at 38.7 µM; AID 2315; in the data active = inhibition mostly above about 28%, no sharp cut-off; inactive = mostly below about 43%; note: 0% is about no effect
Numbers without * were called inactive; ? = inconclusive; · = no result shown; + = active, no number; ! = a repeat was not active; [ ] = dose if it differs, or a comment. The sample as a whole holds a higher share of hits than the screen did. Unless noted, calls come from the whole dose curve; as a rule, active = well fitted curve in the direction sought with a large enough effect; inconclusive = small, poorly fitted or top-dose-only effect, or another doubt; inactive = no such curve, though single readings can be large; an effect the other way counts as inactive or inconclusive.

SMILES	AmpC inh detg	NS1 inh	AmpC no deterg	Cycloheximide cs	Shiga toxin inh
COc1cccc(CNC(=O)C2CCN(S(=O)(=O)N3CCC4(CC3)OCCO4)CC2)c1	-21%	-23%	-1%	-2	-15
C=CCc1cccc2cc(C(=O)Nc3ccc(CC(=O)O)cc3)c(=O)oc12	-9%	16%	-17%	-1	-2
NC(=O)CSc1nnc(-c2ccc([N+](=O)[O-])cc2)o1	0%	5%	-10%	19*	40
Fc1ccc(CSc2nnc(-c3cccs3)o2)cc1	8%	-72%	-18%	65*	101*
COc1ccc(NC(=O)CS(=O)CC(=O)Nc2cccnc2)cc1 (stereo unspecified)	3%	-5%	-2%	-4	-16
O=C1NC2(Nc3ccccc31)C(=O)Nc1ccc(Br)cc12 (stereo unspecified)	-7%	-4%	-28%	-10	-5
Cc1cc(CN(C)C(=O)c2ccc3nc(Cc4ccccc4F)oc3c2)n[nH]1	?	14%	20%	-1	7
Cc1ccc2c(Cl)c(C(=O)NCC3CCCO3)sc2c1 (stereo unspecified)	-8%	1%	-12%	55*	77*
C=CCc1ccccc1OCC(O)CN1CCN(c2ccccc2)CC1 (stereo unspecified)	-10%	·	·	·	·
O=C(CNc1ccc(Br)cc1)c1ccc(O)cc1	3%	·	-34%	39*	93*
CCOc1ccc(NC(=O)CCC(=O)NNC(=O)c2ccco2)cc1	2%	9%	-9%	-1	2
COc1ccc(NC(=O)c2ccc(C)cc2)c(OC)c1	0%	-5%	-12%	50*	96*
CCOC(=O)c1cc(-c2ccccc2)n(CCCC(=O)Nc2ccccc2C)c1C	9%	·	·	·	·
COc1ccccc1-c1cc(-c2ccccc2)nc(SCC(=O)O)c1C#N	-5%	10%	-22%	-1	-3
CC(=O)c1c(C)[nH]c(C(=O)CSc2ccc(F)cc2)c1C	6%	-1%	-18%	49*	98*
O=C(COc1ccccc1)NCC(=O)N/N=C/c1ccc(Cl)cc1	0%	2%	-8%	2	-5
CCCCOC(=O)Nc1ccc(N2CCOCC2)cc1	2%	5%	-14%	29*	80*
c1ccc(COc2cccc(CNCc3cccs3)c2)cc1	-8%	-12%	-8%	24*	41
CC(C)c1ccc(OCC(=O)N2CCCCCC2)c(Br)c1	?	-43%	73%	25*	80*
Cc1cc(C)n2cc(CSCc3ccco3)nc2n1	1%	3%	0%	-2	-11
CC(C)c1nnc(NC(=O)Cc2ccccc2[N+](=O)[O-])s1	-1%	14%	-22%	12*	+
COCCNC(=O)/C(C#N)=C/c1ccc(SC)cc1	-11%	·	-6%[11.4 µM]	30*	65*
Cc1nc(-c2cccc(F)c2)sc1CCNC(=O)C(=O)Nc1ccc2c(c1)OCO2	-7%	·	·	·	·
CCCCCCSc1nnc2c(n1)OC(C)Nc1ccc(Br)cc1-2 (stereo unspecified)	3%	·	·	·	·
Cc1cc(C)n(-c2nc(SCC(=O)O)c3c4c(sc3n2)COC(C)(C)C4)n1	3%	-1%	1%	-1	-13
SMILES	AmpC inh detg	NS1 inh	AmpC no deterg	Cycloheximide cs	Shiga toxin inh
CCOC(=O)N1CCN(C(=O)c2ccc(Oc3ccc([N+](=O)[O-])cc3)cc2)CC1	-10%	·	91%	-2	4
Cc1ccc(CNC(=O)c2cc3c(s2)CN(Cc2ccccc2)C3)cc1	3%	·	-22%	-8	10
COCc1ccc(CN2CCC(n3nccc3NC(=O)CCOc3ccccc3)CC2)o1	?	3%	32%	-1	-9
COc1ccc(-n2cnnc2SCC(=O)Nc2cccnc2Cl)cc1	3%	-2%	-13%	-1	-4
COc1ccc(-c2csc(Nc3ccc(S(N)(=O)=O)cc3)n2)cc1OC	-5%	·	16µM*	-6	-11
C/C(=N\NC(=O)c1ccco1)c1ccc(NC(=O)C(F)(F)F)cc1	1%	-9%	-18%	57*	61*
CCC(=O)Nc1cccc(-c2csc(-c3ccccc3)n2)c1	-17%	-47%	-4%	54*	62*
O=C(Nc1ccccc1F)Nc1ccccc1OC(F)F	2%	-72%	-27%	25*	31
COc1cc(/C=N/NC(=O)NC23CC4CC(CC(C4)C2)C3)ccc1OCC(N)=O	2%	0%	23%	-1	-5
CCOc1ccc(C(=O)NCc2nc(-c3ccc(Cl)cc3)no2)cc1OCC	10%	·	·	·	·
CCC(O)C1CCN(C(=O)c2ccc(OC3CCN(Cc4ccccn4)CC3)cc2)CC1 (stereo unspecified)	1%	2%	28%	11	-7
COC(=O)c1ccc(NC(c2ccc(Cl)cc2)P(=O)(OC)OC)cc1 (stereo unspecified)	-1%	-5%	85%	32*	20
CCC(Oc1ccc(C)c(C)c1)C(=O)N1CCCN(C)CC1 (stereo unspecified)	-1%	1%	9%	-8	-17
O=C(Nc1ccc(F)c(F)c1)NC1CCCCC1	-11%	-51%	-22%	30*	50*
COc1ccc(NC(=O)Nc2nnc(C(C)(C)C)s2)cc1	2%	2%	-40%	23*	49*
Cc1ccc(CNC(=O)c2sc3nc[nH]c(=O)c3c2C)cc1	-9%	·	·	·	·
Cn1/c(=N\NC(=O)c2ccccc2Cl)sc2ccccc21	-3%	·	0%	31*	75*
FC(F)(F)c1cccnc1Oc1ccc(C2=NCCS2)cc1	10%	-3%	74%	30*	59*
O=C(Cc1n[nH]c(=O)c2ccccc12)Nc1cc(C(F)(F)F)ccc1-n1cncn1	?	·	0%	·	·
COCCNC(=O)/C(C#N)=C/c1cccs1	2%	2%	-9%	14*	31
CCN(c1ccccc1)S(=O)(=O)c1ccc(C(=O)Nc2cc(C)ccn2)cc1	2%	·	-7%	·	·
CC(C)c1ccc(NC(=S)NNC(=O)c2cccs2)cc1	-10%	6%	-41%	42*	72*
Cc1ccc(C(CC(=O)c2ccc(Cl)cc2)C(=O)O)cc1 (stereo unspecified)	-3%	·	-16%	0	2
Cc1ccc2occ(/C=N/NC(=O)c3ccccc3O)c(=O)c2c1	-3%	-31%	-7%	-1	-4
Oc1cc2ccccc2nc1-c1ccccc1Cl	-3%	-5%	-31%	-1	11
SMILES	AmpC inh detg	NS1 inh	AmpC no deterg	Cycloheximide cs	Shiga toxin inh
CSc1nc(Cl)cc(Nc2ccc(O)cc2)n1	0%	·	-44%	42*	63
COc1ccc(-n2c(SCc3nc(-c4ccc(C)cc4)no3)nnc2-c2ccncc2)cc1	11%	·	·	·	·
O=C1CCN(CCc2ccccc2)CCN1CCSc1ccccc1	-16%	-17%	142%	23*	27
CCOC(=O)/C=C/C(=O)OCC(=O)NCc1ccccc1	?	-41%	-12%	16*	9
COc1ccc(-c2cnc(N)n2CC2CCCO2)cc1 (stereo unspecified)	?	-4%	70%	22*	65
COc1ccc(-c2cc(C(=O)NCC(c3ccccc3)N(C)C)c3ccccc3n2)cc1OC (stereo unspecified)	-1%	-2%	200%	-5	-1
